# The list is not random: actives were taken first. Their share in the collection is about 2.8%.
# HepG2 tox – HepG2 cytotoxicity, counter-screen for TGF-b inhibitors. Potency, µM (doses to about 46.1 µM), usual class: cytotoxic. HepG2 CAGA-GFP viability, ATP luminescence, 18 h. hit rate 0.76% among 410,000
#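 CellTiter-Glo luminescence gave cytotoxicity after 18 hours at 37 degrees C. The cells were HepG2 CAGA-GFP in 1% FBS DMEM, stimulated with 500 pg/mL TGF-beta after compound addition. %Activity was normalised to no-cell wells (complete cell-killing) and DMSO (no toxicity), and curves were fitted and classified.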
# TGFb inhibitor – TGF-b pathway inhibition; hit rate 1.2% among 410,000; HepG2 CAGA-GFP TGF-b/SMAD3 reporter, GFP fluorescence, 18 h; TGF-beta stimulated, 500 pg/mL final; AID 588855; Potency, µM (top dose mostly 46.1 µM), most hits filed as inhibitors; further: nearly all actives have a fitted effect of over 65% in size
#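 Inhibition was scored as loss of TGF-beta-induced (500 pg/mL final, 18 hours, 37 degrees C) GFP in HEPG2 cells carrying a CAGA-GFP reporter, in DMEM with 1% FBS. Well GFP was summed per cell; Activity was normalised to unstimulated and stimulated DMSO wells, then concentration-response fitting.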
# HttQ103 aggreg – mutant huntingtin aggregation inhibition; PC12 HttQ103-GFP aggregates, Acumen cytometry, 40 h; Potency, µM (doses to about 46.1 µM), actives largely listed as inhibitors; hit rate 1.1% among 220,000; further: nearly all actives have a fitted effect of over 60% in size
#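 Steps: seed 1500 PC12 HTTQ103-GFP cells/well; add tebufenozide, 100 nM final; add compound titration; add ATPLite reagent; quantify GFP aggregates by laser scanning cytometry.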
# S2 tox – cell viability loss in ATXN counter-screen | S2 cells (HEK-293 line with an ATXN2-luciferase reporter) viability, CellTiter-Fluor protease fluorescence, 24 h | Potency, µM (doses to about 56.7 µM), hits mostly cytotoxic | hit rate 0.49% among 400,000; further: nearly all actives have a fitted effect of over 40% in size
# HTT ATP protect – cytoprotection in Huntington HTT-Q103 PC12 cell model; Potency, µM (doses to about 56.4 µM), usual class: activators; AID 1471; PC12 HTT-Q103 induced, cytoprotection, ATP luminescence, 40 h; hit rate 0.14% among 230,000; further: nearly all actives have a fitted effect of over 45% in size
#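 Compounds were screened for protection of PC12 cells against cell death after tebufenozide induction (100 nM final) of mutant Huntingtin exon 1 (Q103) fused to GFP.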
# ATXN2 expr inh – reduces ATXN2 reporter expression in HEK-293 cells; HEK-293 ATXN2-luciferase reporter, luminescence, 24 h; Potency, µM (top dose mostly 57 µM), actives largely listed as inhibitors; hit rate 0.72% among 360,000; AID 1745845; further: nearly all actives have a fitted effect of over 55% in size
#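 qHTS (up to 57 uM final) was run with 24 h compound exposure of reporter cells at 37 °C. Each well was multiplexed: SteadyGlo luminescence measured ATXN2-luciferase expression after a fluorogenic Gly-Phe-AFC viability readout (25 uM final).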
# Hits are given with their value; i = inactive; ? = inconclusive; nt = no result given; ! = repeats disagree; [ ] = another dose, or the depositor's remark. The call rests on the fitted dose curve; in most records, active means well fitted curve in the direction sought with a large enough effect; inconclusive means small, poorly fitted or top-dose-only effect, or another doubt; inactive means no such curve, though single readings can be large; an effect the other way counts as inactive or inconclusive.
SMILES,HepG2 tox,TGFb inhibitor,HttQ103 aggreg,S2 tox,HTT ATP protect,ATXN2 expr inh
NC(N)=NCC1COC2(CCCCC2)O1 (stereo unspecified),nt,nt,nt,i,nt,nt
O[C@@H](COc1cccc2ncccc12)CN1CCN(C2c3ccccc3[C@@H]3[C@H](c4ccccc42)C3(F)F)CC1 (stereo partly specified),nt,nt,nt,25µM,nt,?
COc1ccccc1C1CN(Cc2cccnc2)Cc2ccccc2O1 (stereo unspecified),nt,nt,nt,i,nt,nt
CCc1ccc(/C=C2\SC(=S)N(CCCC(=O)Nc3ccccn3)C2=O)cc1,i,?,i,?,?,4.5µM
CC(C)(OCc1nn(Cc2ccccc2)c2ccccc12)C(=O)O,nt,nt,nt,nt,nt,i
NS(=O)(=O)c1ccc(NC(=S)N2CCN(Cc3ccc(Cl)c(Cl)c3)CC2)cc1,i,i,22µM,i,i,i
CC(C)N(C(=O)[C@H]1CC(CC(=O)NCCc2ccccn2)C(=O)N2CCc3c([nH]c4ccccc34)[C@]12C)C(C)C (stereo partly specified),i,?,nt,i,nt,i
C[C@H](CO)N1C[C@H](C)[C@@H](CN(C)C(=O)Nc2ccccc2)Oc2c(NC(=O)Nc3ccc(C(F)(F)F)cc3)cccc2C1=O,i,16µM,nt,nt,nt,?
Cn1cc(SCC(=O)Nc2nc3ccccc3s2)c2ccccc21,i,i,i,i,i[0.074 µM],25µM
COc1ccc(CC(=O)Nc2sc3c(c2C(=O)Nc2ccccc2)CCCCC3)cc1,i,i,nt,nt,nt,nt
CCOC(=O)c1c(NC(=O)COC(=O)c2ccc(Cl)nc2)sc(C(=O)N(C)C)c1C,i,i,nt,i,nt,i
COc1ccc2c(c1)OC(C)CN(CCNC(=O)c1csc(-c3cccs3)n1)C2 (stereo unspecified),nt,nt,nt,i,nt,nt
COc1cccc(NC(=O)CNC(=O)c2ccccc2)c1,i,i,i,i,i[10 µM],i
CN=CC1=C(O)CC(C)(C)CC1=O,i,i,i,i,i[0.074 µM],i
COC(=O)CSc1nnc(-c2sc3ccccc3c2Cl)o1,i,i,i,i,i,22.4µM
COc1ccc2cc3c(N)nn(C(=O)c4cccc([N+](=O)[O-])c4)c3nc2c1,i,i,3.5µM,i,i[10 µM],i
CC(C)=CCNc1ncnc2c1ncn2[C@@H]1O[C@H](CO)[C@@H](O)[C@H]1O,nt,nt,nt,?,nt,i
CCOC(=O)/C(C#N)=C/c1ccc(OC(=O)c2ccco2)c(OCC)c1,i,i,8.9µM,i,i[10 µM],i
CCN1CCN(CCNC(=O)c2ccc(/C=C3\Sc4ccccc4N(Cc4ccccc4F)C3=O)cc2)CC1,14µM,?,?,i,nt,?
c1ccc(Nc2nc(N3CCCCC3)nc(N3CCCCC3)n2)cc1,i,i,i[9.22 µM],i,i,i
CCOC(=O)c1ccc(NC(=O)c2nc[nH]c2C(=O)N[C@@H](CC(C)C)C(=O)OC(C)(C)C)cc1,i,?,i[9.22 µM],i,i[10 µM],i
O=C(C[n+]1csc2ccccc21)c1cccc([N+](=O)[O-])c1,i,i,nt,nt,nt,nt
COc1ccc(CCN2C(=O)CC(N3CCOCC3)C2=O)cc1 (stereo unspecified),i,i,i,i,1.3µM,i
CC(=O)n1c(COS(C)(=O)=O)nc2ccccc21,nt,nt,nt,nt,i[10 µM],nt
O=C1[C@H]2[C@H]3[C@H](O)[C@H](O)C/C(=N/OC[C@@H](O)COCc4ccco4)[C@H]3CC[C@@H]2C(=O)N1Cc1ccc2c(c1)OCO2,nt,nt,nt,nt,i[10 µM],nt
SMILES,HepG2 tox,TGFb inhibitor,HttQ103 aggreg,S2 tox,HTT ATP protect,ATXN2 expr inh
CN(C)c1ccc(/C=C2\SC(=O)N(CCc3nnc(N)s3)C2=O)cc1,i,i,i[9.22 µM],i,i[10 µM],4µM
C[C@H]1C[C@@H]2[C@H]([C@@H](O)C[C@@]3(C)[C@H]2CC[C@]3(O)C(=O)COC(=O)CCC(=O)O)[C@@]2(C)C=CC(=O)C=C12,nt,nt,nt,i,nt,nt
C[n+]1cc2c3c(ccc2c2ccc4cc5c(cc4c21)OCO5)OCO3,i,1.4µM,6.3µM,2.8µM,i,1.6µM
CCN(CCCNC(=O)c1cc2c(Cl)nc3ccccc3c2s1)Cc1ccccc1,i,i,nt,?,nt,?
Cc1c(C(=O)NCC2CCCN(C)C2)cnn1-c1ncc2c(n1)-c1ccccc1CCC2 (stereo unspecified),nt,nt,nt,i,nt,nt
COc1ccccc1-c1ccc2c(c1)C(C)(Cc1ccc(Cl)c(Cl)c1)C(=O)N2 (stereo unspecified),i,14µM,nt,?,nt,?
Cc1cc(NC(=O)CCCn2c(C)c3cnn(-c4ccccc4)c(=O)c3c2C)ccc1Br,i,7.08µM,nt,nt,nt,nt
O=C(CSc1cccc2cccnc12)Nc1ccc(S(=O)(=O)N2CCOCC2)cc1,i,?,?,11µM,i[10 µM],13µM
C[C@H](CO)N1C[C@H](C)[C@@H](CN(C)C(=O)Nc2ccc(C(F)(F)F)cc2)Oc2c(NC(=O)NC3CCCCC3)cccc2C1=O,i,?,nt,28µM,nt,?
CC(C)(C)CC(C)(C)N=C1Nc2ccccc2N[C@]12C[C@H]1CCCC(=O)N3CC[C@@H](C2)[C@@H]13,i,?,nt,nt,nt,nt
COc1ccc(C2=C(Nc3ccc(Br)c(C)c3)c3ccccc3C2=O)cc1,i,14.1µM,nt,?,nt,i
CCCCN(CC)CCNS(=O)(=O)c1cccc2cccnc12,nt,nt,nt,nt,i,nt
CCOc1ccc(-c2cn3c(n2)sc2cc(C(=O)NCCCN(CC)CC)ccc23)cc1,10µM,?,nt,13µM,nt,8.9µM
CCSc1nnc(NC(=O)C(NC(=O)c2ccc(Cl)cc2)C(C)C)s1 (stereo unspecified),i,i,32µM,i,nt,i
Cc1ccc(-n2[nH]c(=O)c(-c3ccccn3)c2C)cc1,i,i,i,i,i,1.8µM
CC(C)C[C@@H](COCc1cccc(C(F)(F)F)c1)N1CCN(C(=O)c2ccc(C(F)(F)F)cc2)CCC1=O,nt,nt,nt,28µM,nt,?
COc1ccc(CNc2oc(COc3ccc(Cl)cc3)nc2C#N)cc1,i,?,?,i,i,i
CN[C@@H]1[C@H](O)[C@H](NC)[C@@H]2O[C@]3(O)C(=O)C[C@@H](C)O[C@H]3O[C@@H]2[C@H]1O,nt,nt,nt,nt,i,nt
Cc1cc(C)n(Cc2cccc(C(=O)NCC3Cc4cccc(-c5ncccn5)c4O3)c2)n1 (stereo unspecified),nt,nt,nt,i,nt,nt
CCOc1ccc2nc(N3CCCC(C(=O)NCc4ccc(OC)cc4)C3)sc2c1 (stereo unspecified),i,i,nt,nt,nt,nt
O=c1c(Cl)c(Cl)cnn1-c1ccccc1,14µM,?,?,?,i[10 µM],?
O=C(C[n+]1ccncc1)c1cccc([N+](=O)[O-])c1,i,?,nt,nt,nt,nt
CC1(C(=O)Nc2ccc3c(c2)OCO3)CCN1C(=O)Cc1cc(F)ccc1F (stereo unspecified),i,i,nt,i,nt,i
CC(C)C(=O)Nc1ncc(-c2cc(C(F)F)nn2-c2c(Cl)cccc2Cl)s1,nt,nt,nt,nt,nt,i
COc1ccc(Br)cc1/C=C/C(=O)Nc1ccc2ccccc2c1,i,?,i,?,i[10 µM],i
Cc1cc(N2CCN(C)CC2)nc2ccc(NC(=O)Nc3ccccc3)cc12,13µM,?,nt,nt,nt,i
CCCCC(O)(c1ccc(OC)cc1)C(CN1CCOCC1)c1ccccc1 (stereo unspecified),i,i,nt,i,nt,?

# Screening results from PubChem.
